PubChem BioAssay AID1566 (Sanford-Burnham Center for Chemical Genomics, 2009)
“And” between values parts separate entries of the source, which are not always exact repeats. Equal values may be shown once. Among all 290,000 compounds or so, about 1,800 (0.62%) were called active. Rule as the data show it: active = inhibition above about 50%; inactive = the rest. Many of the other results were omitted from the sample, so actives are more common in it than they were.

Experiment: inhibition of NOD2-driven NF-kB reporter – cell-based, luminescence, uHTS, HEK293 (AID 1566)
Settings: HEK293 NOD2/NF-kB luciferase reporter, at 4 µM, hits give high values

inhibition, inactive:
O=C(NC1CCCC1)C(NS(=O)(=O)c1cccc2nsnc12)c1ccccc1 (stereo unspecified) 15.9%
O=C(Nc1ccccc1)c1c(F)cccc1F -8%
Cc1ccc(NC(=O)CCSc2nnc3ccccn23)cc1 18.1%
Fc1ccccc1NC(=S)NNc1ncc(C(F)(F)F)cc1Cl 13.7%
CCCN1C(=O)/C(=C/c2ccc(C)o2)SC1=Nc1ccc(OCC)cc1 1.9%
COc1ccc(S(=O)(=O)N(Cc2cc3cc(C)ccc3[nH]c2=O)CC2CCCO2)cc1 (stereo unspecified) 16.6%
COc1ccc(CCNC(=O)c2ccc3ccccc3n2)cc1OC 6.9%
Oc1ccc(N=Nc2c(O)ccc3ccccc23)cc1 17%
Cc1cc(Br)c(S(=O)(=O)NCc2ccncc2)cc1C 48.6%
Cc1cccc(C(=O)NC(=S)Nc2ccc3[nH]c(=O)[nH]c3c2)c1 -10.1%
COCc1cc(=O)[nH]c(Nc2nc3ccccc3o2)n1 -130%
CCCc1nc2ccccc2c(C(=O)OCC(=O)Nc2cccc(S(=O)(=O)N3CCOCC3)c2)c1CC -4.4%
CN(C)C1(CNC(=O)C2CCN(S(=O)(=O)c3cc(Cl)ccc3Cl)CC2)CCCCC1 -8.8%
COc1ccccc1CC(=O)Nc1ccc(NC(=O)c2cccs2)cc1 -13%
Cc1ccn2c(NC(=O)c3cccs3)c(-c3ccccc3)nc2c1 17.5%
Cc1ccc(NC(=O)N(Cc2ccco2)Cc2cc3cc(C)cc(C)c3nc2Cl)cc1 -17.3%
Cc1ccc(NC(=O)c2ccc3ccccc3n2)cc1S(=O)(=O)N(C)C -57.9%
COCCn1c(C)cc(C2=NNC(=Nc3ccc(OC)cc3)SC2)c1C -9.9%
Cc1cc(C(=O)Nc2cccc(/C=C/C(=O)O)c2)c(C)o1 5.6%
COc1ccc(CNC(=O)c2ccc3ccccc3n2)cc1 0.9%
COc1cccc(CNC(=O)C2CCC(=O)N(C3CC3)C2)c1OC (stereo unspecified) -2.5%
N/C(=N\OC(=O)c1ccccc1)c1ccccn1 -52.6%
O=C(CCc1nnc(CCCCc2ccccc2)o1)NCCc1cccnc1 24.2%
O=C(Nc1cccc(-n2cccn2)c1)C1CCCN(Cc2ccc(C#CCCO)cc2)C1 (stereo unspecified) -17.7%
O=C(CSc1nc2ccccc2s1)CSc1nc2ccccc2s1 4.4%
CC(=O)Oc1ccc(OC(C)=O)c2c1CC(C)=C(C)C2 33.6%
COc1ccc2c(c1)cc(C(=O)N[C@H](C(=O)N1CCC(C(=O)O)CC1)C(C)C)n2C -3.6%
Cc1cccc(-n2cc(C(=O)O)c(=O)cc2C)c1 1.7%
O=C(NCC(=O)N1CCN(c2ccccc2)CC1)c1ccccc1 -11.2%
COCc1cc(C)nc(SCC(=O)Nc2ccccc2N2CCOCC2)c1C#N 40%
COc1ccc(OC)c(NC(=O)C2CC(=O)N(c3ccccc3)C2)c1 (stereo unspecified) -11.1%
Cc1ccc(C(=O)OCC(=O)c2cc(C)n(CC3CCCO3)c2C)cc1 (stereo unspecified) 18.2%
COCCCN1C(=O)C(O)=C(C(=O)c2ccco2)C1c1cccc(Br)c1 (stereo unspecified) 7.1%
O=C(c1cc(-c2cccc(Cl)c2)on1)N1CCCCCC1 -44.3%
CC(C)c1ccc(C(C)NCCS(=O)(=O)c2ccc(Br)cc2)cc1 (stereo unspecified) -12.3%
COC(=O)c1sccc1NC(=O)CSc1ccccc1NS(=O)(=O)c1ccc(Cl)cc1 28.6%
O=S(=O)(Nc1nccs1)c1ccc(NCc2cc(Br)cc(Br)c2O)cc1 6.8%
COc1ccc(N2CCN(C(=O)Cn3c(=O)[nH]c4ccsc4c3=O)CC2)cc1 0.6%
Cc1ccc(C(=O)Nc2ccc(CC(=O)O)cc2)o1 7.5%
OCCN(CCO)CC(O)COc1ccc(Br)cc1 (stereo unspecified) 19% and 15.4%
CN(C(=O)COc1ccccc1C(=O)NCCc1ccccc1)c1ccccc1 -25.8%
Cc1ccc(S(=O)(=O)N2CCN(CC(=O)Nc3ccc([N+](=O)[O-])cc3)CC2)cc1C -86.3%
CC1CCCN(C(=O)c2nn(C)c3c2CSc2ccccc2-3)C1 (stereo unspecified) 8%
Cc1ccccc1C(=O)Oc1cc(N)n(S(=O)(=O)c2ccccc2)n1 5.8%
CN1C(=O)C2(C(C#N)=C(N)N(c3ccc(Cl)cc3)C3=C2C(=O)CC(C)(C)C3)c2ccccc21 (stereo unspecified) 5.6%
CC1CCN(C(=O)c2ccc(CS(=O)(=O)Cc3ccccc3)cc2)CC1 12.8%
CNC(C)C#Cc1ccc2c(=O)c3c(OC)cccc3oc2c1 (stereo unspecified) -33.5%
CCCn1c(SCC(=O)NC2CCCCC2)nnc1-c1ccccn1 22.2%
Cc1cc(C)c(N=C2C(=O)Nc3ccccc32)c(C)c1 22.5%
Cc1cc(C(=O)Nc2ccccc2C(=O)O)ccc1NC(=O)COc1cccc(C)c1C 47.7%
Cc1ccc(S(=O)(=O)NCCNC(=O)c2ccccc2)cc1 -8%

inhibition, active:
Cc1cc(C)c[n+](C(C)C(=O)c2ccc(-c3ccccc3)cc2)c1 (stereo unspecified) 53.1%
O=C(O)c1c2c(nc3ccccc13)/C(=C/c1ccc(O)cc1)CC2 72.4%
Oc1ccc2ccccc2c1N=Nc1nccs1 91.9%
COc1ccc(COC(=O)C2=C(C)NC(=O)NC2c2ccc(F)cc2)cc1 (stereo unspecified) 50.5%
COc1ccc(NC(=O)c2cc([N+](=O)[O-])ccc2O)cc1 70.6%
Cc1nn(-c2ccc(NC(=O)c3ccncc3)cc2)c(C)c1Cl 50%
O=C(Nc1ccc(N2CCCCC2)cc1)c1ccccn1 69.8%
CCN=C1NN=C(c2cc(C)n(Cc3ccco3)c2C)CS1 82.2%
Cc1ccccc1-n1c(SC2CCOC2=O)nnc1-c1ccncc1 (stereo unspecified) 51.5%
O=C(N/N=C/c1cc([N+](=O)[O-])ccc1O)c1ccc(COc2ccc3c(c2)CCC3)o1 50.4%
